The list is not random: actives were taken first. Their share in the collection is about 10%.
HP1b binding inh = HTS for Inhibitors of HP1-beta Chromodomain Interactions with Methylated Histone Tails; Chromobox protein homolog 1 (Homo sapiens), P83916; AlphaScreen HP1-beta / biotin-H3K9me3 peptide binding; Potency, µM (top dose mostly 114 µM), usual class: inhibitors; 0.56% of 390,000 active; also: nearly all actives have a fitted effect of over 70% in size
Target sequence (P83916 whole entry, looked up): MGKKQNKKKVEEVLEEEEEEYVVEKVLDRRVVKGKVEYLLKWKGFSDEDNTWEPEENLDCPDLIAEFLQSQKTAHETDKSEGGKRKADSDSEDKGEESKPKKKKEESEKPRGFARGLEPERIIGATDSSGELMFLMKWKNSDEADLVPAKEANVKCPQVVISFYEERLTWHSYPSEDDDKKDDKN
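Compound inhibition of the preformed complex between 50 nM HP1-beta and 50 nM biotinylated H3K9me3 peptide was read by AlphaScreen. Buffer was PBS pH 7.4 with 0.01% Tween-20. Incubations ran 30 min at room temperature, with 10 ug/mL donor/acceptor beads.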
CtBP-E1A inh = qHTS Assay for Inhibitors of the CtBP/E1A Interaction | AlphaScreen GST-E1A/His-CtBP binding, 1536-well; stronger effect = lower value | activity change, % (test concentration not listed) | CtBP / adenovirus E1A interaction (AlphaScreen) | 0.49% of 340,000 active; in the data active = activity change below about -65%; inconclusive = mostly about -30% to -63%
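AlphaScreen with 125 nM GST-E1A and 125 nM His-CtBP (5X stocks) in Tris pH 8.0, 300 mM NaCl, BSA, Tween 20, TCEP. Compounds preincubated 2 h at 37 deg C, then glutathione donor/nickel acceptor beads added for 1 h at 37 deg C in dark.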
G9a inh = qHTS Assay for Inhibitors of Histone Lysine Methyltransferase G9a; 8.8% of 350,000 active; AID 504332, 2011; Potency, µM (highest dose often 102 µM), most hits filed as inhibitors; G9a H3K9 monomethylation, AlphaScreen, 2 h; Histone-lysine N-methyltransferase EHMT2 (Homo sapiens), Q96KQ7; also: nearly all actives have a fitted effect of over 75% in size
Target sequence (Q96KQ7 913-1193 limits assumed): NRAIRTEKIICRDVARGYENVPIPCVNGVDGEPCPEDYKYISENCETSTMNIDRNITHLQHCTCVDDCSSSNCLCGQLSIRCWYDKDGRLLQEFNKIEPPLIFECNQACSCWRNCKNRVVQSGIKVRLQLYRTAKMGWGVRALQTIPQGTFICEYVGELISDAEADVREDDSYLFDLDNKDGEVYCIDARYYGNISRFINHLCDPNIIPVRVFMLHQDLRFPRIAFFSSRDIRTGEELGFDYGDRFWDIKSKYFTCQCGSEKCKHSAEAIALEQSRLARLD
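AlphaScreen detection with an anti-monomethyl H3K9 antibody quantified product after a 2 h room-temperature reaction containing 500 nM biotinylated H3K9 peptide, 20 µM SAM and 20 nM enzyme, which had been preincubated 15 min with compound.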
BAZ2B block = qHTS Assay for Inhibitors of BAZ2B; Potency, µM (top dose mostly 114 µM), usual class: inhibitors; AlphaScreen BAZ2B-H3K14Ac peptide displacement; Bromodomain adjacent to zinc finger domain protein 2B (Homo sapiens), Q9UIF8; 4.4% of 360,000 active; also: nearly all actives have a fitted effect of over 60% in size
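Compounds, titrated to a top concentration of 110 uM, were incubated 30 min at room temperature with preformed BAZ2B/acetyl-K14 H3 peptide complex (50 nM each). Proximity signal was measured by AlphaScreen after 20 min with beads.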
Six1-Eya2 blk = qHTS Assay for Inhibitors of the Six1/Eya2 Interaction. Homeobox protein SIX1 (Homo sapiens) + Protein phosphatase EYA2 (Homo sapiens), …. AlphaScreen GST-Six1/His-Eya2 binding, biochemical; stronger effect = lower value. activity change, % (no concentration beside the values). 0.56% of 360,000 active. AID 651725, 2012; in the data active = activity change below about -65%; inconclusive = mostly about -30% to -63%
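AlphaScreen luminescence read after one hour at 37 °C in darkness. Pin-transferred compounds met GST-Six1 and His-Eya2 protein (5X stock 250 nM/500 nM) plus glutathione donor and Ni-chelate acceptor beads (5X, 50 ug/mL).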
JMJD2A Tudor inh = qHTS Assay for Inhibitors of JMJD2A-Tudor Domain | AlphaScreen JMJD2A-Tudor / H3K4me3 peptide binding | Potency, µM (titrated, usually from 114 µM), usual class: inhibitors | 4.4% of 390,000 active | AID 504339, 2011; also: nearly all actives have a fitted effect of over 50% in size
Hits are given with their value; 0 = inactive; ? = inconclusive; - = no result shown; ! = not confirmed by another sample; [ ] = dose if it differs, or a comment. Unless noted, calls follow the shape of the dose curve; as a rule, active = well fitted inhibition curve with a large enough effect; inconclusive = small, poorly fitted or top-dose-only effect; inactive = no such curve, though single readings can be large or run the other way.

SMILES	HP1b binding inh	CtBP-E1A inh	G9a inh	BAZ2B block	Six1-Eya2 blk	JMJD2A Tudor inh
CCc1ccc2nc(NC(=O)Cn3cnc4ccccc4c3=O)sc2c1	0	0	?	0	0	0
Cc1cc(=O)[nH]c(N/N=C/c2ccc(Cl)c([N+](=O)[O-])c2)n1	0	0	-	0	0	0
COc1ccc(CC(=O)Nc2c(C(=O)N3CCN(c4ccccc4)CC3)oc3ccccc23)cc1OC	0	0	71µM	0	0	?
COc1cc(Cl)cc2c1Sc1ccccc1/C2=C/CCN(C)C	0	0	?	44.7µM	0	?
COc1ccc(OC)c(Nc2nc(N(C)c3ccccc3)nc(N)c2[N+](=O)[O-])c1	0	-	35.5µM	?	?	?
COc1cc([C@@H]2c3cc4c(cc3[C@@H](O[C@@H]3O[C@@H]5CO[C@@H](C)O[C@H]5[C@H](O)[C@H]3O)[C@H]3COC(=O)[C@H]23)OCO4)cc(OC)c1O	0	0	-	-	0	0
CCOc1cc(CNc2ccc(O)cc2)ccc1OCc1ccc(Cl)cc1Cl	0	?	?	?	0	79µM
CC(C)(C)NC(=O)C(c1ccco1)N(C(=O)c1ccc(CN2CCOCC2)o1)c1ccccc1 (centres undefined)	0	0	11.2µM	0	0	0
Cc1ccsc1/C=N/n1c(-c2cccnc2)n[nH]c1=S	0	0	?	0	0	4.47µM
COc1ccc(C(=O)NC(=S)Nc2cc(C)ccn2)cc1[N+](=O)[O-]	0	0	2.82µM	0	0	0
CCOC(=O)c1c(C)oc2ncnc(Nc3ccc(OC)c(OC)c3)c12	0	-	0	0	-	0
Cc1ccc(NC(=O)c2sc3nc(CCl)[nH]c(=O)c3c2C)c(C)c1	0	0	35.5µM	0	0	0
Cc1ccccc1NCCNc1ccccc1C	0	0	45µM	?	0	0
Cc1ccc(/C=N/NC(=O)Cn2nnc(N)n2)o1	0	0	44.7µM	0	0	0
CCOC(=O)c1ccc(NC(=O)CSc2nccn2C)cc1	0	0	?	?	0	0
CN(c1ccccc1)S(=O)(=O)c1ccc(NC(=O)c2cc(=O)c3ccccc3o2)cc1	0	-	0	0	-	0
COc1ccc(/C(O)=C2/C(=O)C(=O)N(CCCC(=O)O)C2c2ccc(OC)c(OC)c2)cc1 (centres undefined)	0	0	0[0.0925 µM]	0	0	0
Cc1cc(C)n2cc(CSc3nc4ccccc4s3)nc2n1	0	0	?	0	0	0
Cc1ccc(NS(=O)(=O)c2ccc3c(c2)OCCCO3)cc1S(=O)(=O)N1CCOCC1	0	0	0[2.33 µM]	0	0	0
O=C(C1=C(O)C(=O)N(CCN2CCOCC2)C1c1ccco1)c1cc2ccccc2o1 (centres undefined)	0	0	31.6µM	?	0	0
O=c1[nH][nH]cc1C=Nc1ccc(Cl)cc1Cl	0	0	0	?	0	0
CCNC(=S)Nc1ccc(N2CCCCC2)cc1	?	0	32µM	35µM	0	0
O=[N+]([O-])c1cc(F)cc(F)c1Nc1ccc(F)cc1	?	-67	-	-	?	35µM
COc1ccc(S(=O)(=O)N(C)c2ccc(C(=O)N3CCN(C)CC3)cc2)cc1	0	0	50µM	0	0	0
CCC(=O)N1c2ccccc2CC1C(=O)NCc1ccccc1C (centres undefined)	0	-	0	0	-	0
SMILES	HP1b binding inh	CtBP-E1A inh	G9a inh	BAZ2B block	Six1-Eya2 blk	JMJD2A Tudor inh
Nc1nc2ccc(C(=O)Nc3ccc(N4CCOCC4)cc3)cc2s1	0	0	-	-	0	?
CCCCCCCC(=O)OC(CN1CCCCC1)CN1CCCC1=O (centres undefined)	0	0	11µM	0	0	0
CC1CCN(S(=O)(=O)c2ccc3c(ccc(=O)n3CC(=O)NCc3ccccc3Cl)c2)CC1	0	-	0	0	-	?
CC1=C(C(N)=O)C(c2ccccc2)n2nc(-c3ccncc3)nc2N1 (centres undefined)	0	0	0	0	0	0
Cc1cccc(NC(=O)N2CCC(N3CCN(Cc4ccccc4)C(=O)C3=O)CC2)c1C	0	-	0	0	-	0
O=C1/C(=C\c2cccc([N+](=O)[O-])c2O)SC(=S)N1Cc1ccccc1	?	0	2µM	2µM	?	8.9µM
COc1ccc(-c2csc(NC(=O)c3ccco3)n2)cc1	0	0	14µM	?	0	0
COC(=O)c1cc(Br)c(=O)n(CCN2CCCC2)c1	0	0	50µM	0	0	0
COc1ccc(-c2cn(-c3cccc(C)c3)c(=O)[nH]2)cc1OC	0	0	28µM	?	0	0
CN1c2ccsc2/C(=N/NC(=O)c2c(F)cccc2F)CS1(=O)=O	0	0	0	0	0	?
NC(Cc1ccccc1)c1csc(Nc2ccc(C(=O)NCCO)cc2)n1 (centres undefined)	-	0	-	-	0	-
Cc1ccc(S(=O)(=O)N(CC(=O)NCCc2ccc(Cl)cc2)c2ccccc2C)cc1	0	-	0	0	-	0
c1ccc(-c2cc(N3CCOCC3)nc3ccccc23)cc1	0	0	4.5µM	50µM	0	3.2µM
CC1(OC(=O)C2CCCC2)C(=O)C=C2C=C(c3ccsc3)OC=C2C1=O (centres undefined)	?	0	?	50µM	0	?
Clc1ccc2nc(SCc3nnc(-c4ccccc4)o3)[nH]c2c1	0	0	0	0	0	0
Cc1cccc(NC(=O)/C(C#N)=C/c2ccc(F)cc2)n1	0	-	0	0	0	0
COc1ccc2nc3oc(C(=O)N(C)c4ccc(Cl)cc4)cc3cc2c1	0	-	0	-	-	0
S=c1nc(C2COc3ccccc3O2)[nH][nH]1 (centres undefined)	0	0	3.5µM	?	0	1.8µM
NS(=O)(=O)c1ccc(-c2ccc(C=C3C(=O)c4ccccc4C3=O)o2)cc1	0	0	0	0	0	0
CC1=C(C)CS(=O)N(S(=O)(=O)c2ccc(Cl)cc2)C1 (centres undefined)	0	0	2.2µM	0	0	0
N#CC1=C(N)OC2=C(C(=O)CCC2)C1c1ccccc1 (centres undefined)	0	0	0	-	0	0
O=C(/C=C/c1ccc(O)c(O)c1)O[C@H](Cc1ccc(O)c(O)c1)C(=O)O	-	-	?	3.5µM	-	-
Cc1cc(C)c(NC(=O)C2CCN(c3nc4ccccc4n4cccc34)CC2)c(C)c1	0	-	?	0	-	?
CCC(C)NC(=O)C1c2ccccc2C(=O)N1Cc1cc(OC)ccc1OC (centres undefined)	0	0	0	0	0	0
